Records with an inconclusive call do not appear. A call without a number means that no potency is given here. Calls of active or inactive are those of the source. Calls follow the shape of the full dose curve.
target: Peroxisome proliferator-activated receptor gamma (Homo sapiens) (UniProt P37231); assay: qHTS assay to identify small molecule antagonists of the peroxisome proliferator-activated receptor gamma (PPARg) signaling pathway (AID 743191); details: HEK293H PPARg-UAS-bla, beta-lactamase ratio, antagonist, 17 h; series mostly up to 62.6 µM; also: nearly all actives have a fitted effect of over 30% in size
Excerpt: U.S. Tox21 Program National Center for Advancing Translational Sciences [NCATS] NIH Chemical Genomics Center [NCGC] U.S. Environmental Protection Agency [EPA] National Institutes of Environmental Health Sciences [NIEHS] National Toxicology Program [NTP] U.S. Food and Drug Administration [FDA] Tox21 Assay Overview: The peroxisome proliferator-activated receptors (PPARs) are lipid-activated transcription factors of the nuclear receptor superfamily with three distinct subtypes namely PPAR alpha, PPAR delta (also called PPAR beta) and PPAR gamma (PPARg). All these subtypes heterodimerize with Retinoid X receptor (RXR) and these heterodimers regulate transcription of various genes. PPAR-gamma receptor (glitazone receptor) is involved in the regulation of glucose and lipid metabolism. To identify the compounds that inhibit PPAR-gamma signaling, GeneBLAzer PPAR gamma UAS-bla HEK293H cell line (Invitrogen, Carlsbad, CA, USA) containing a beta-lactamase reporter gene under control of an Upstream Activator Sequence (UAS) was used to screen the Tox21 compound library.
Tox21 Assay Protocol Summary: PPARg-bla cells were dispensed at 3000 cells/6uL/well in 1536-well black wall/clear bottom plates using a Multidrop Combi (Thermo Fisher Scientific, Waltham, MA) dispenser. After the assay plates were incubated at 37C and 5% CO2 for 5 h, 23 nL of compounds dissolved in DMSO, positive controls or DMSO only was transferred to the assay plate by a Pintool station (Kalypsys, San Diego, CA). The assay plates were incubated at 37C for 17 h. After 1 uL of LiveBLAzerTM B/G FRET substrate was added using a Bioraptr Flying Reagent Dispenser (FRD) workstation (Beckman Coulter, Indianapolis, IN, USA), the plates were incubated at room temperature for 1 h, and fluorescence intensity was measured by an Envision plate reader (PerkinElmer, Shelton, CT).
Potency is read from the fitted curve at half-maximal effect.

Peroxisome proliferator-activated receptor gamma (Homo sapiens), sequence (P37231 whole entry, looked up): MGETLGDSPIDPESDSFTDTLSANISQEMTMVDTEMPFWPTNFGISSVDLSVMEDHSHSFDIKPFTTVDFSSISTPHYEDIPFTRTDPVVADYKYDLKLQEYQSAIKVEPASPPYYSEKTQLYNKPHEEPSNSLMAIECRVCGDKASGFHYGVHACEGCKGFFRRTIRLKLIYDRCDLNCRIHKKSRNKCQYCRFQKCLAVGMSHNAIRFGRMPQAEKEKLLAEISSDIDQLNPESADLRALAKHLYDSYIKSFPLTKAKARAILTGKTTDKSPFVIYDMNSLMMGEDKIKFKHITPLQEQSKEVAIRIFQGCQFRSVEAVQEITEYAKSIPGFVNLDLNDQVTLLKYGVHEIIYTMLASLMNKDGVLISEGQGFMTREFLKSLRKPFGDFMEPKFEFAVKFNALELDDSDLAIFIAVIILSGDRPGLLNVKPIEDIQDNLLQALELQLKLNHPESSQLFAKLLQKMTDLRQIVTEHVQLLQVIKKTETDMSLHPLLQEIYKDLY

SMILES	Potency
O=C1c2ccccc2C(=O)C1c1nc2ccccc2c(Br)c1O	inactive
O=C(OC(=O)c1ccccc1)c1ccccc1	inactive
Cc1cc2c(OCC(CNC(C)(C)C)OC(=O)c3ccccc3)cccc2[nH]1 (stereo not given)	inactive
CCOC(=O)C1=C(C)NC(C)=C(C(=O)OC)C1c1cccc(Cl)c1Cl (stereo not given)	inactive
CCOC(=O)c1ccc(OCCN2C[C@H](O)[C@@H](O)[C@H](O)[C@H]2CO)cc1	inactive
COC(=O)[C@H]1[C@H]2C[C@@H]3c4[nH]c5cc(OC)ccc5c4CCN3C[C@H]2C[C@@H](OC(=O)/C=C/c2ccc(O)c(OC)c2)[C@@H]1OC	6.68 µM (active)
Cc1cc(O)c(C)c(C)c1O	inactive
C/C=C(/C(=C/C)c1ccc(O)cc1)c1ccc(O)cc1	29.8 µM (active)
c1ccc2c(c1)CCc1ccccc1N2	inactive
CCC1NC(=O)c2cc(S(N)(=O)=O)c(Cl)cc2N1 (stereo not given)	inactive
CC(C)Nc1cccnc1N1CCN(C(=O)c2cc3cc(NS(C)(=O)=O)ccc3[nH]2)CC1	inactive
CO[C@]1(NC(=O)CSC(F)F)C(=O)N2C(C(=O)O)=C(CSc3nnnn3CCO)CO[C@H]21	inactive
CCCCCCCCCCC(=O)O	inactive
O[C@@H]1CO[C@H]2[C@@H]1OC[C@@H]2O	inactive
CC(=O)NC1(c2cccc(F)c2)CCN(CC[C@@]2(c3ccc(Cl)c(Cl)c3)CN(c3ccccc3)C(=O)CO2)CC1	43.8 µM (active)
COc1cc(C(=O)NCCCCCC(=O)O)cc(OC)c1OC	inactive
O=C1Cc2cc(Cl)ccc2N1	inactive
O=c1[nH]ncc2ccccc12	inactive
CC(C)=CCC1C(=O)N(c2ccccc2)N(c2ccccc2)C1=O	4.22 µM (active)
N#CCc1ccc(Cl)cc1Cl	inactive

SMILES	Potency
O=C(/C=C/c1ccccc1)OCCc1ccccc1	inactive
CCOC(=O)c1ccc(O)c(O)c1	inactive
OC1(c2ccccc2)CCNCC1	inactive
CC1=Nc2ccc3ccccc3c2C1(C)C	inactive
CCOC(=O)/C=C/C(=O)OCC	inactive
C=CC(C)(CCC=C(C)C)OC(=O)CC(C)C (stereo not given)	inactive
O=C(O)C[C@H](NC(=O)OCc1ccccc1)C(=O)O	inactive
CCn1cc(C(=O)O)c(=O)c2cc(F)c(N3CCNCC3)cc21	inactive
CN(C)CCN1C(=O)c2ccccc2N(C)c2ccccc21	inactive
Nc1ccc(N=Nc2ccccc2)c(N)c1	42.7 µM (active)
CC[C@]1(O)C[C@H]2CN(CCc3c([nH]c4ccccc34)[C@@](C(=O)OC)(c3cc4c(cc3OC)N(C=O)[C@H]3[C@@](O)(C(=O)OC)[C@H](OC(C)=O)[C@]5(CC)C=CCN6CC[C@]43[C@@H]65)C2)C1	inactive
CCOC(=O)[C@H](CCc1ccccc1)N[C@@H](C)C(=O)N(CC(=O)O)C1Cc2ccccc2C1	inactive
COc1ccccc1N1CCN(CCCCNC(=O)c2ccc(-c3ccc(C(C)=O)cc3)cc2)CC1	inactive
C=C(C)[C@@H]1CCC2=CCC[C@@H](C)[C@]2(C)C1	inactive
CCOC(C)=O	inactive
CC(=O)c1ccc([N+](=O)[O-])cc1	inactive
C1COC1	inactive
CC=C(Cl)Cl	inactive
CC(O)c1ccccc1 (stereo not given)	inactive
C=COCC(C)C	inactive
